About 2,000 (87%) of roughly 2,300 compounds were called active. So high a share suggests a set chosen from earlier hits. A selection follows. Values without a mark were called inactive. No stated cut-off is given here; in the data, active means activation above about 49%; inactive means the rest.

This assay deals with Aryl hydrocarbon receptor (Homo sapiens) (UniProt P35869). As to the kind of experiment: activators of human aryl hydrocarbon receptor reporter – cell-based, luminescence, luciferase reporter, confirmation (AID 2845).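 Further: HepG2 hepatoma cells carrying a DRE-driven firefly luciferase reporter; 0% = vehicle wells and 100% = reference agonist wells.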 The note with it: human cells, AHR-responsive luciferase reporter, at 9 µM, stronger effect = higher value. (In general: A reporter such as luciferase makes a cellular process visible.)
Aryl hydrocarbon receptor (Homo sapiens), sequence (P35869 whole entry, looked up): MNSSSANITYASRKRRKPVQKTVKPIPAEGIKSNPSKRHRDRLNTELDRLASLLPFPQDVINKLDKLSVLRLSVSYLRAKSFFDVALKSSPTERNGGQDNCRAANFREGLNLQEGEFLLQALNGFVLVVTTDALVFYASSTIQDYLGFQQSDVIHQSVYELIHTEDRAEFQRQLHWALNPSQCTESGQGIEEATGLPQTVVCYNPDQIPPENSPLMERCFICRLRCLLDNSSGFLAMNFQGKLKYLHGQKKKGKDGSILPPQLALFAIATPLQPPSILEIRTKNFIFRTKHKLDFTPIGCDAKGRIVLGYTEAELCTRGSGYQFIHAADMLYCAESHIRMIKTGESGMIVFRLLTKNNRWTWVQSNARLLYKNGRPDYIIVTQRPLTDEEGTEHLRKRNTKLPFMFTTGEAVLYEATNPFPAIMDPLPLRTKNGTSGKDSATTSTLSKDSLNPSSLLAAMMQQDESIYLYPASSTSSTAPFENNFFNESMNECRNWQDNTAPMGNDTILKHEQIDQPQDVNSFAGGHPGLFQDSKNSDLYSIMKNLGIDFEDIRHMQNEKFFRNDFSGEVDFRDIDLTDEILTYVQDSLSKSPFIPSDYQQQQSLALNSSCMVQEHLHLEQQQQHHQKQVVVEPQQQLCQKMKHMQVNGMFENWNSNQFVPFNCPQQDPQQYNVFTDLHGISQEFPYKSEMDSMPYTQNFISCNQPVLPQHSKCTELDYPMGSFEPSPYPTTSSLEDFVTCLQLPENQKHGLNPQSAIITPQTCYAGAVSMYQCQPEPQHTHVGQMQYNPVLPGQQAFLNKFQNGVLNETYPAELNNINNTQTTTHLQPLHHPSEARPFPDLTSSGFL
Turning to `Cc1nn2c3cc(N4CCOCC4)ccc3nc2c2ccccc12`, the activation is 85% (active).

`O=C(NCCCn1ccnc1)c1cc(-c2ccccc2)on1`: the activation was 323% (active). Then `COc1ccc(C2NC(=O)c3ccccc3N2)cc1` (configuration not stated), with 39.3%; and `O=C(Cn1cncn1)N/N=C/c1c2ccccc2cc2ccccc12`, with 73.7% (active); and `N#C/C(=C(/O)COc1cccc2ccccc12)c1nc2ccccc2[nH]1`, with 84.1% (active). Under `Cc1nc2sc(C(=O)c3ccccc3)c(N)c2c2c1CCCC2` stands 97.5% (active); under `O=C(Nn1c(-c2ccc(Cl)cc2)nc2ccccc2c1=O)c1cccnc1Cl`, 28.5%; under `Cc1ccc(NC(=O)NNC(=O)c2sccc2-n2cccc2)cc1`, 101% (active). Then `CC(C)n1ncc2c(C(=O)Nc3ccc(CC#N)cc3)cc(C3CC3)nc21`, with 25.4%; and `COc1ccccc1Nc1ncnc2c1oc1ccccc12`, with 132% (active); and `O=C(Nc1ccc(C(F)(F)F)cc1)c1cccc(-n2cnnn2)c1`, with 106% (active). For `O=C(Nc1ccc(OC(F)(F)F)cc1)c1ccc2c(c1)no[n+]2[O-]`, the activation was 127% (active). As to `COc1ccc(Nc2nnc(C)c3ccccc23)cc1`, the activation was 82.5% (active).

As for `COc1ccccc1N1CCN(C(=O)c2cc3c(-c4ccc(Cl)cc4)nn(C)c3s2)CC1`, the activation was 102% (active). Take `CNC(=O)c1ccc2nc(NC(C)=O)sc2c1`: the activation was 22.7%. Under `S=c1[nH]nc(-c2cc(-c3ccsc3)n[nH]2)n1-c1ccccc1` stands 103% (active). `O=C(Nc1ccc(C2CC2(Cl)Cl)cc1)c1cccc([N+](=O)[O-])c1` (configuration not stated): the activation was 96.2% (active).

For the compound `CN(C)c1nc(Nc2ccc(Cl)c(Cl)c2)nc(N(C)C)n1`, the activation was 129% (active). Under `O=C(Nc1cc(S(=O)(=O)Nc2ccc(Cl)cc2)ccc1O)c1ccc(F)cc1F` stands 103% (active); under `C/C(CC1CC(C)(C)OC1=O)=N/Nc1nc(-c2ccccc2)cs1` (configuration not stated), -2.24%. For `C(=N\Nc1ccc2ccccc2n1)/c1ccc2c(c1)OCO2`, the activation was -10.8%. Then `Cc1c(C(=O)NCC(c2ccco2)N2CCCC2)oc2ccc(Cl)cc12` (configuration not stated), with 75.5% (active); and `CCNC(=S)N1CCC(c2nc3cc(C)c(C)cc3[nH]2)CC1`, with 25.5%.

As for `NC(=O)Nc1ccccc1C(=O)NCCc1ccccc1`, the activation is 106% (active). Then `Cc1nn(Cc2ccc(Cl)cc2)c(Cl)c1/C=N/NC(=O)c1cccnc1`, with 74.2% (active). Under `CCn1c(NC(=O)c2nn(C)cc2Br)nc2ccccc21` stands 70.7% (active). Then `NS(=O)(=O)c1ccc(-c2ccc(/C=C3\SC(=O)NC3=O)o2)cc1`, with 116% (active); and `O=C(Nc1ccc(Cl)cn1)c1cnn2cccnc12`, with 179% (active); and `O=C(Cn1c(NCCO)nc2ccccc21)c1ccc(Cl)cc1Cl`, with 115% (active).

As to `Cc1nnc(NC(=O)/C=C/c2ccco2)s1`, the activation was 127% (active). Then `CCOC(=O)c1nc(-c2ccc3c(c2)OCO3)[nH]c1C`, with 68.3% (active). Regarding `CC(=O)Nc1ccc(-c2nc3ccccc3o2)cc1`, the activation was -4.38%. For the compound `CSc1ncccc1C(=O)Nc1nc2ccc(F)cc2s1`, the activation was -8.12%. Turning to `O=C(Nc1cccc(Cl)c1)C1CCCN(c2cnccn2)C1` (configuration not stated), the activation was 73% (active). Then `COCCNc1nc(-c2ccccc2)nc2c1oc1ccccc12`, with 121% (active). As for `CCC(C)NCC(=O)Nc1ccc([N+](=O)[O-])cc1C(=O)Nc1ccccc1F` (configuration not stated), the activation is 88.2% (active). Then `Cc1noc(C)c1/C=N/Nc1ccc2ccccc2n1`, with 176% (active); and `O=C(NC1CC1)C1=C[C@H](c2c[nH]c3ccccc23)C[C@H](OCc2ccc(CO)cc2)O1`, with 27.6%. Then `COc1ccc(NC(=O)c2ccco2)cc1NC(=O)c1ccc(C#N)cc1F`, with 71.7% (active); and `CC(C(=O)N=Nc1c(O)n(C)c2ccc(Br)cc12)n1cnc2ccccc2c1=O` (configuration not stated), with 73.7% (active).

With `COc1ccccc1NC(=O)C1=C(C)NC2=C(C(=O)CCC2)C1c1ccc(C)o1` (configuration not stated), the activation is 110% (active).

`CCCCC(=O)Nc1ccc(C(=O)Nc2cc(C(F)(F)F)ccc2Cl)cc1`: the activation was 92.7% (active). Under `COc1ccc(OC)c(-c2csc(-c3cccs3)n2)c1` stands 94.4% (active); under `O=C(Nc1cccc(Br)c1)c1ccc2snnc2c1`, 74.4% (active). Then `Cc1ccc(Cl)cc1NC(=O)C1CCCN(c2cnccn2)C1` (configuration not stated), with 90.8% (active). Under `Nc1[nH][nH]c(=O)c1N=Nc1ccc2c(c1)OCO2` stands 74.9% (active); under `O=C(N/N=C/c1ccco1)c1ccc(C(=O)N/N=C/c2ccco2)o1`, 73.2% (active). For `CCN(CC)C(=O)Oc1ccc(Br)cc1C(=O)Nc1ccc(F)c(Cl)c1`, the activation is 124% (active). Under `CCn1c2ccccc2c2cc(NC(=O)C/C(C)=N/NC(=O)c3ccccc3N)ccc21` stands 61.5% (active); under `Cc1cc(N2CCOCC2)nc(-c2ccc(Br)cc2)n1`, 60.3% (active); under `C=CCOc1c(Br)cc(/C=N\n2nnnc2N)cc1OC`, 77.9% (active). `O=C(CC1Nc2ccccc2NC1=O)Nc1ccccc1` (configuration not stated): the activation was 119% (active). Then `CC(C)n1cnc2c(Nc3cccc(Cl)c3)nc(N(CCO)CCCO)nc21`, with 11.4%. Under `NNc1nc2c(Cl)cccc2s1` stands 57.5% (active); under `Cc1ccnc(-n2sc3ccccc3c2=O)n1`, 55.4% (active). Then `Brc1ccc(C2CC(c3ccccc3)=Nc3ccccc3N2)cc1` (configuration not stated), with 80.8% (active).

For the compound `Cn1c(C(=O)NCCc2ccsc2)cc2c(=O)n(C)c3ccccc3c21`, the activation is 65.4% (active). Under `O=C(CSc1cccc2cccnc12)N/N=C/c1cccnc1` stands 21.4%; under `Cc1nn(-c2ccccc2)c2[nH]c(C(F)(F)F)cc(=O)c12`, 52.9% (active).

As for `Cc1ccc(NC(=O)Nc2cccnc2)cc1`, the activation is 67.7% (active). Then `S=c1nc2ccccc2c2nc(-c3cccnc3)[nH]n12`, with 125% (active); and `CCOC(=O)N1CCN(C(=O)c2cc3c(-c4ccc(Cl)cc4)nn(C)c3s2)CC1`, with 85.9% (active). Under `COc1ccc(C(=O)Nc2ccccc2C(=O)N/N=C/c2ccccc2OC)cc1` stands 66.5% (active); under `COc1cc(CNCc2ccc3c(c2)OCO3)c([N+](=O)[O-])cc1OC`, 87.3% (active); under `O=C(CCCCn1c(=O)[nH]c2ccccc2c1=O)NCc1ccc2c(c1)OCO2`, 56.1% (active).

For the compound `CC1Cc2ccccc2N1C(=O)CSc1nnc(C2CC2)n1C` (configuration not stated), the activation was 47.2% (active). Then `C/C(=N\NC(=O)CNc1cccc2ccccc12)c1ccc(Br)s1`, with 79.5% (active).
